About 79,000 compounds went through this panel and 15% of them were active in at least one assay; those are over-represented in the sample as a whole. Values without a mark were called inactive. The source made the active and inactive calls. Rule as the data show it: active = growth inhibition above about 70%; inactive = the rest.

Experiment [1] is described as follows: NCI Yeast Anticancer Drug Screen. Data for the rad50 strain (AID 155).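 Also: 0% = growth of vehicle-only cultures of the same strain.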 To be noted: S. cerevisiae rad50 strain growth inhibition; at 50.0 µM; hits give high values. In outline:
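Vehicle-treated cultures provide the reference for the growth inhibition reported for compound-exposed, repair-deficient yeast.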

Experiment [2] is described as follows: NCI Yeast Anticancer Drug Screen. Data for the mec2-1 strain (AID 157). To be noted: S. cerevisiae mec2-1 strain, at 50.0 µM, hits give high values. In outline: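 Each compound was tested on mec2-1 yeast, a strain altered in DNA damage repair or cell cycle control. Growth inhibition is reported relative to vehicle.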
Experiment [3] in a line: NCI Yeast Anticancer Drug Screen. Data for the sgs1 mgt1 strain (AID 161).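 Also: 0% = growth of cultures given vehicle only.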 Conditions: S. cerevisiae sgs1 mgt1 strain, at 50.0 µM, hits give high values. The method in brief:
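Genetically altered yeast, compound exposure, growth inhibition relative to vehicle.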

A short description of experiment [4]: NCI Yeast Anticancer Drug Screen. Data for the cln2 rad14 strain (AID 165).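 Also: 0% = growth equal to vehicle treated cultures.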 Conditions: S. cerevisiae cln2 rad14 strain, at 50.0 µM, hits give high values. The method in brief:
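Test compounds were added to cln2 rad14 yeast cultures; inhibition of growth was then determined by comparison with vehicle treatment.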

Experiment [5] in a line: NCI Yeast Anticancer Drug Screen. Data for the bub3 strain (AID 167). Conditions: S. cerevisiae bub3 mutant strain, at 50.0 µM, hits give high values. In outline:
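Mutant yeast screening strain plus compound; vehicle-treated cultures serve as the 0% inhibition reference.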

A short description of experiment [6]: NCI Yeast Anticancer Drug Screen. Data for the mlh1 rad18 strain (AID 175). Conditions: S. cerevisiae mlh1 rad18 strain growth inhibition; at 50.0 µM; hits give high values. The method in brief: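 Inhibition values reflect reduced growth of mutant yeast versus vehicle-treated controls following compound exposure; the mutations affect DNA damage repair.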

For `Clc1cnc(Oc2ccccc2)c2ccccc12`, the growth inhibition in experiment [1] was 2.3%; in experiment [2] it was -22.2%; in experiment [3], -10.2%; in experiment [4] it was -37.4%; in experiment [5], -1.5%; in experiment [6], -9.35%.
With `CC(C(O)c1ccccn1)[N+](=O)[O-]` (stereo not given), the growth inhibition in experiment [1] is -11.4%; in experiment [2] it was 1.55%; in experiment [3], -7.1%; in experiment [4], -21.1%; in experiment [5], -10.7%; in experiment [6], -3.4%.
With `CC(C)CCCC(C)CCCC(C)CCCC(C)CC(=O)O` (stereo not given), the growth inhibition in experiment [1] was -9.35%; in experiment [2] it was -25.5%; in experiment [3] it was -16.9%; in experiment [4] it was 43%; in experiment [5], -1.2%; in experiment [6], -23.3%.
As to `COc1ccc(/C=C2\N=C(NN)N=C2Cl)cc1`, the growth inhibition was -8.2% in experiment [1]; -30.9% in experiment [2]; 4.55% in experiment [3]; 23.4% in experiment [4]; -0.35% in experiment [5]; -13.3% in experiment [6].
Turning to `O=C(Nc1ccccc1C(=O)N/N=C/c1ccccc1O)c1ccccc1Cl`, the growth inhibition was 73.3% (active) in experiment [1]; 91% (active) in experiment [2]; 91.4% (active) in experiment [3]; 84.8% (active) in experiment [4]; 68.3% in experiment [5]; 90.8% (active) in experiment [6].
For the molecule `CC12CC(O)C(C=C1c1ccccc1)C2(C)C` (stereo not given), the growth inhibition in experiment [1] is -7.55%; in experiment [2] it was -0.95%; in experiment [3] it was 0.85%; in experiment [4] it was -14%; in experiment [5] it was -13.1%; in experiment [6], 1.45%.
Consider `c1ccc2c(c1)SCCCSCCSCCCS2`, for which the growth inhibition in experiment [1] was -15.2%; in experiment [2], -0.65%; in experiment [3], 8.1%; in experiment [4] it was 5.05%; in experiment [5], 20.6%; in experiment [6], 2.6%.
Turning to `CN=C(c1ccccc1)N(O)c1ccccc1`, the growth inhibition was -16.1% in experiment [1]; -1.15% in experiment [2]; -8.15% in experiment [3]; -10.1% in experiment [4]; -1.65% in experiment [5]; 6.2% in experiment [6].
Turning to `Cc1cc[n+](CCc2c[nH]c3ccccc23)cc1C`, the growth inhibition in experiment [1] was 30.5%; in experiment [2], -0.3%; in experiment [3], 11.9%; in experiment [4] it was 20.4%; in experiment [5] it was -1.65%; in experiment [6] it was 10.8%.
In the case of `COc1cc(N=Nc2cccc(S(=O)(=O)O)c2)ccc1NC(=O)c1ccc(C(=O)Nc2ccc(N=Nc3cccc(S(=O)(=O)O)c3)cc2OC)cc1`, the growth inhibition is 3.35% in experiment [1]; 17.4% in experiment [2]; 23% in experiment [3]; -8.2% in experiment [4]; -13.8% in experiment [5]; 21.2% in experiment [6].
Take `OC(c1ccc(Cl)cc1)c1nc2ccccc2[nH]1` (stereo not given): the growth inhibition in experiment [1] is 40.8%; in experiment [2] it was 18.4%; in experiment [3], 35.5%; in experiment [4], 15.9%; in experiment [5] it was 19.1%; in experiment [6] it was 33.5%.
`CCOC(=O)N(c1ccccc1)c1ccccc1`: the growth inhibition was -11.3% in experiment [1]; -18.8% in experiment [2]; 18.7% in experiment [3]; 5.65% in experiment [4]; 5% in experiment [5]; 15.2% in experiment [6].
Regarding `COc1cc(C)c2cc(C)cc(C)c2n1`, the growth inhibition is 3.4% in experiment [1]; 6.05% in experiment [2]; 1.65% in experiment [3]; -17.9% in experiment [4]; 3.9% in experiment [5]; 7.85% in experiment [6].
For the molecule `CCCCCCCCCCCn1cnc2c(=S)nc[nH]c21`, the growth inhibition was 0.25% in experiment [1]; 5.3% in experiment [2]; -17.1% in experiment [3]; 20.7% in experiment [4]; -21.2% in experiment [5]; -21.2% in experiment [6].
Turning to `CCCCC(CC)CCC(O)CC(C)C` (stereo not given), the growth inhibition in experiment [1] is -10.2%; in experiment [2], -11.3%; in experiment [3], 14.6%; in experiment [4], 10.8%; in experiment [5], 13.8%; in experiment [6], 5.25%.
Consider `Cc1ccc(S(=O)(=O)C(=S)SCc2ccccc2)cc1`, for which the growth inhibition was 38.5% in experiment [1]; 37.8% in experiment [2]; 59% in experiment [3]; 19.6% in experiment [4]; 35.4% in experiment [5]; 33% in experiment [6].
As for `O=[N+]([O-])c1ccc(Cl)c(F)c1Cl`, the growth inhibition was -13% in experiment [1]; -17.1% in experiment [2]; -0.2% in experiment [3]; 5.15% in experiment [4]; -3.9% in experiment [5]; -12.2% in experiment [6].
On to `Cc1nn(C(=O)CC(=O)Nc2ccccc2Cl)c(C)c1N=Nc1ccccc1Cl`, for which the growth inhibition is -11.3% in experiment [1]; 1.8% in experiment [2]; -29.1% in experiment [3]; 35.1% in experiment [4]; -8.55% in experiment [5]; -23.1% in experiment [6].
As to `c1ccc(CCN(CCc2ccccn2)CCc2ccccn2)nc1`, the growth inhibition was -5.85% in experiment [1]; -13.6% in experiment [2]; 0.35% in experiment [3]; 0.3% in experiment [4]; 3% in experiment [5]; 18% in experiment [6].
For the molecule `CCCC(C)C(SC(CC)C(N)=O)C(=O)O` (stereo not given), the growth inhibition in experiment [1] was -3.5%; in experiment [2], -5.15%; in experiment [3] it was 5.1%; in experiment [4] it was -12.8%; in experiment [5], 10.5%; in experiment [6], -9.15%.

Source of the values: PubChem BioAssay (NCI).
